# An excerpt weighted towards active compounds, which were near 2% of everything screened.
# Fh CTSL1 inh: blocks F. hepatica cathepsin L1 in PFM18AAP counter-screen. recombinant F. hepatica cathepsin L1, Z-Leu-Arg-MCA fluorescence. 0.49% of 300,000 active. inhibition, % at 5.96 µM;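 active = inhibition above the mean of all tested compounds plus 3 SD, set per screening campaign, cut at about 17% in these data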
# HGIII-sPLA2 inh: Inhibits HGIII-sPLA2 liposome hydrolysis, primary screen. QFRET BODIPY PC-A2 liposome hydrolysis, fluorescence. inhibition, % at 12.2 µM. Q9NZ20. 0.56% of 370,000 active. AID 743126;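 active = inhibition above mean plus 3 SD of compounds lying within the high and low control bounds, cut at about 19% in these data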
# A3A deaminase: inhibitors of human APOBEC3A DNA deaminase; recombinant A3A, FAM/TAMRA ssDNA deamination fluorescence; inhibition, % at 20 µM; 0.41% of 330,000 active; P31941;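 active = at least 40% inhibition at 20 µM here, with at most 30% in a related deaminase screen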
# Target sequence (P31941 whole entry, looked up): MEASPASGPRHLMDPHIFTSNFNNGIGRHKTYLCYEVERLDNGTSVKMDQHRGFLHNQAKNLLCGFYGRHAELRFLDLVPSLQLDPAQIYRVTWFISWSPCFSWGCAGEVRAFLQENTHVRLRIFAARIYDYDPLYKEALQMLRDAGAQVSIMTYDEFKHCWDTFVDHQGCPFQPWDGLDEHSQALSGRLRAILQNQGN
# APOBEC3G inh: inhibitors of human APOBEC3G DNA deaminase; Q9HC16; recombinant A3G, ssDNA deamination FAM/TAMRA fluorescence; inhibition, % at 20 µM; 0.28% of 330,000 active; AID 493012;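 active = inhibition of at least 40% at 20 µM, with no more than 30% in the related APOBEC3A deaminase screen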
# Target sequence (Q9HC16 whole entry, looked up): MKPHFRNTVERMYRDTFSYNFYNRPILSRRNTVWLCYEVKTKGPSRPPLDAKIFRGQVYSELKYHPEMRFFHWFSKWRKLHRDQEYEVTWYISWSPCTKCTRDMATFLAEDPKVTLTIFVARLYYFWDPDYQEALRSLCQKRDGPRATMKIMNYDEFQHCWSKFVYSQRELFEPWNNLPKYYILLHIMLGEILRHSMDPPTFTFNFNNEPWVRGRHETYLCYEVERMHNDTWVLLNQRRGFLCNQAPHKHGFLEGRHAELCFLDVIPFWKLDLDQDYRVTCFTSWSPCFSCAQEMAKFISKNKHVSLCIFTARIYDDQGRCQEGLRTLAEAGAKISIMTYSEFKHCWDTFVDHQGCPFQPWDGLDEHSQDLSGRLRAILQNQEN
# NALP1 yeast inh: NALP1 inhibition; S. cerevisiae NALP1/ASC/caspase-1 growth, X-gal OD620, 72 h; 0.61% of 280,000 active; inhibition, % at 10 µM; in the data active = inhibition mostly above about 24%, no sharp cut-off; inactive = mostly below about 32%
# Hits are given with their value; - = inactive; . = no result shown; + = active, no number.
SMILES,Fh CTSL1 inh,HGIII-sPLA2 inh,A3A deaminase,APOBEC3G inh,NALP1 yeast inh
COC(=O)c1cccc2nc3c(C(C)O)cccc3nc12 (stereo not given),86.8,-,-,-,-
COc1ccccc1C(C[N+](=O)[O-])c1c(N)n(C)c(=O)n(C)c1=O (stereo not given),-,-,-,-,+
CCOc1ccccc1CNC(=O)Cn1c(=O)oc2ccccc21,20,-,-,-,-
O=C(/C=C/c1cccc([N+](=O)[O-])c1)c1ccc([N+](=O)[O-])o1,-,-,.,.,.
Cc1cc(C)c2c(=O)n(CC(=O)NCCCN3CCOCC3)sc2n1,-,.,-,54.4,.
O=C(Cn1c(=O)oc2ccccc21)NCCc1ccccc1Cl,-,-,-,-,42
O=C(OC12CCCN(C1)/C(=C/c1ccncc1)C2)c1cccc(F)c1 (stereo not given),.,-,.,.,.
O=C(Nc1nccs1)c1ccc(-c2ccc(Cl)cc2)o1,-,-,-,-,-
Cc1noc(C(=O)Nc2ccc3c(c2)OCO3)c1Cl,-,-,-,-,-
Cc1nc2ccc(C(=O)N3CCN(C(=O)C(Cl)Cl)CC3)cc2n1C1CCCC1,.,-,.,.,.
Cc1ccc(C(=O)c2ccccc2C(=O)OCC(=O)NCCc2ccc(Cl)cc2Cl)cc1,-,-,-,-,-
CC(C)CC(N)c1csc(NC(=O)NCCc2ccccc2)n1 (stereo not given),.,-,.,.,.
O=c1ccsn1Cc1ccccc1,24,-,-,-,-
CC(C)(C)N(NC(=O)NCCCl)C(=O)c1ccccc1Cl,.,-,.,.,.
O=C(COC(=O)c1ccc(=O)n(Cc2ccccc2)n1)Nc1ccc2c(c1)OCCO2,19.2,-,-,-,-
Cc1ccc(-c2c3c(nc4sc(C(N)=O)c(N)c24)CCCC3)o1,37.9,-,-,-,-
CN(C)c1ccc(C=c2c3ccccc3n3c2cc(-c2ccc(Cl)cc2)[n+]3C)cc1,.,48,.,.,.
COc1ccccc1NS(=O)(=O)c1cccc(NC(=O)c2ccc3ccccc3n2)c1,-,-,-,-,-
N/C(CCS(=O)(=O)c1ccc(Cl)cc1)=N\OC(=O)c1ccc(Cl)cc1,17.4,-,-,-,.
CCOc1ccc(C(=O)NC(=S)Nc2ccc(NC(=O)c3ccco3)cc2)cc1[N+](=O)[O-],-,-,-,-,-
C/C(=N\NC(N)=S)C1(C)CC2(CC(C)(C)OC2=O)C(=O)O1 (stereo not given),19,-,-,-,-
O=C(NC1CCCCN(Cc2cccc(C(F)(F)F)c2)C1=O)c1ccc(F)c(F)c1 (stereo not given),.,-,.,.,.
CCN(CC)C(=O)CC[C@@H]1CC[C@]2(CCCN(Cc3nccs3)C2)O1,.,-,.,.,.
CC(=O)Nc1nc2ncccn2c1-c1ccc(F)c(F)c1,.,-,.,.,.
C#CCNC(=O)C[C@@H]1C(=O)N(CC=C)/C2=C/CCCCC[C@]21C(=O)OCC,.,-,.,.,.
SMILES,Fh CTSL1 inh,HGIII-sPLA2 inh,A3A deaminase,APOBEC3G inh,NALP1 yeast inh
O=C(CCCOc1ccccc1)N1CCCCC1,-,-,-,-,33
CSc1ccc(S(=O)(=O)N2CCC(C(=O)N3CCc4ccccc4C3)CC2)cc1,19,-,-,-,-
O=S1(=O)CCSC[C@@H](CN2CCOCC2)N1,.,-,.,.,.
C[C@H]1/C=C/CC(=O)N[C@@H](c2ccc3ccccc3c2)[C@@H](C)/C=C/CC(=O)N[C@H]1c1ccc2ccccc2c1,.,-,.,.,.
O=C1/C(=C\c2cccnc2)CCc2ccccc21,-,-,-,-,-
CC(=O)/C(N=Nc1ccc(C(=O)O)cc1)=C(\C)O,-,-,-,-,43
CN(C)CCCN(C(=O)c1sc2ccccc2c1Cl)c1nc2c(F)cccc2s1,-,-,-,-,-
CCOC(=O)C(=Cc1cc(=O)c(OC)co1)C(=O)OCC,.,-,.,.,85
O=C(CCCCCN1C(=O)C2C3C=CC(C3)C2C1=O)Nc1cc(F)cc(F)c1 (stereo not given),.,-,.,.,.
Cc1cc(-c2n[nH]c(=S)n2N=Cc2cccc(Oc3ccccc3)c2)n[nH]1,.,-,.,.,.
C=CCN=C1NC(c2cccc(Cl)c2)C(C(=O)OC)=C(C)N1Cc1ccc(C(F)(F)F)cc1 (stereo not given),.,-,.,.,.
CCOC(=O)c1ccc(-n2cncn2)nc1,-,-,-,-,-
Cc1ccc(C(=O)Oc2oc(-c3ccccc3)nc2C=Nc2ccc(N(C)C)cc2)cc1,-,-,-,-,-
CCOC(=O)c1c(-c2ccccc2)nc2ccccn12,-,-,-,-,87.2
NC(=S)N/N=C\c1c(OCc2ccccc2Cl)ccc2ccccc12,30,-,-,-,-
Nc1ccc(Cn2ccc3c4c(N)nc(N)nc4ccc32)cc1,.,22,.,.,.
Cc1nc(N2CCN(c3ccccn3)CC2)c2c(C)c(C(=O)Nc3c(F)cc(F)cc3Br)sc2n1,-,-,-,-,-
O=C1/C(=C\c2ccco2)CCC/C1=C\c1ccco1,-,-,87,-,-
CC(=O)Nc1ccc(S(=O)(=O)N2CCN(c3ccc(C)c(Cl)c3)CC2)cc1,19.8,-,-,-,-
CC1CCC2(CC1)CCN(CCCOC(=O)NCc1ccc(Cl)cc1)C2=O (stereo not given),.,-,.,.,.
O=C(NCCCc1ccccc1)OC1CCC12CCC(c1ccccc1)CC2 (stereo not given),.,-,.,.,.
CC(C)OC(=O)CSc1nnc(-c2ccc(Cl)cc2Cl)o1,21.2,-,-,-,-
Cc1cc(C)nc(/N=C(\N)Nc2ccc(OCCC(C)C)cc2)n1,-,-,-,-,33
NC(c1csc(NC(=O)Nc2cccc(Cl)c2)n1)C1CCCCC1 (stereo not given),.,-,.,.,.
NC(=O)NNC(=S)Nc1cccc2ccccc12,91,-,-,-,-
SMILES,Fh CTSL1 inh,HGIII-sPLA2 inh,A3A deaminase,APOBEC3G inh,NALP1 yeast inh
N#Cc1cccc(NC(=O)O[C@@H]2CC[C@@]34CCCN3C(=O)CCC[C@H]4C2)c1,.,-,.,.,.
COc1ccc(OC)c(S(=O)(=O)Nc2ccc(O)c3ccccc23)c1,-,-,-,-,104.5
C1CCC(OCCN2CCN(CCOC3CCCCC3)CC2)CC1,-,-,-,-,38.8
Cc1cc2cc(C=C(C#N)C#N)c(Cl)nc2cc1C,-,-,-,-,60
O=C(NNC(=S)Nc1ccc(F)c(Cl)c1)C1CC1,-,-,-,-,-
O=C(Nc1ccc(Oc2ccccc2)cc1)C1CCCN1S(=O)(=O)c1cccc2cccnc12 (stereo not given),.,-,.,.,.
CCCC(C)NC(=O)CC1Oc2ccccc2NC1=O (stereo not given),.,-,.,.,.
Cc1ccc(NC(=S)c2nc3ccccc3[nH]2)cc1,-,-,-,-,-
COCCn1c(-c2cccs2)csc1=Nc1cccnc1,19,-,-,-,-
